Compound activity (PubChem BioAssay)
B2AR arrestin – beta2AR (human) beta-arrestin recruitment activity; P07550; beta-arrestin recruitment to beta2AR, cell-based reporter; Potency, µM (doses to about 46.1 µM), without a hit: at the highest dose activation, most hits filed as activators; 330,000 tested, 0.02% active;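 note: potency is the fitted concentration of half-maximal effect; 0% = DMSO controls and full agonism = EC100 isoproterenol or metaproterenol; nearly all actives have a fitted effect of over 65% in size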
VP16 counter – counter-screen for ROR gamma inhibitors: Gal4-VP16 reporter | Potency, µM (top dose mostly 53.6 µM), for inactives: at the highest dose activity, negative = inhibition, usual class: inhibitors | Drosophila S2 Gal4-VP16 UAS-luciferase, luminescence, 20 h | 310,000 tested, 3.5% active;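 note: Gal4-VP16 expression switched on by copper sulfate through the metallothionein promoter; potency is the fitted concentration of half-maximal effect; nearly all actives have a fitted effect of over 50% in size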
RORg inh – inhibitors of mouse ROR gamma transcriptional activity. 310,000 tested, 5.4% active. Potency, µM (series often up to 53.6 µM), inactives show at the highest dose activity change, negative = inhibition, most hits filed as inhibitors. P51450. Drosophila S2 Gal4-RORgamma UAS-luciferase reporter, 20 h; note: potency is the fitted concentration of half-maximal effect; nearly all actives have a fitted effect of over 60% in size
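Drosophila Schneider cells stably carrying a metallothionein-driven Gal4 DBD–ROR gamma fusion and a UAS-Photinus luciferase reporter were exposed to compound for 1 hr, then induced with copper sulfate (700 uM final) for 20 hr at ambient temperature before luminescence reading.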
ELG1 DNA repair – blocks ELG1-dependent DNA repair in HEK293T cells; 330,000 tested, 2.3% active; AID 504467; HEK293T ELG1-luciferase reporter, luminescence, 16 h; DNA damage induced by 5-fluorouridine; Potency, µM (highest dose often 46.1 µM), for inactives: at the top dose activity change, negative = inhibition, actives largely listed as inhibitors; note: potency is the fitted concentration of half-maximal effect; nearly all actives have a fitted effect of over 55% in size
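5-Fluorouridine DNA damage + compound/DMSO, 2,000 cells/well, 16 h, 37 °C/5% CO2. ONE-Glo, 30 min RT, luminescence. Readout = decrease in reporter signal.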
TSHR antag – human thyrotropin receptor antagonism; P16473; TSHR-expressing cells, TSH-stimulated cAMP HTRF, 2 h; hits give low values; activity change, negative = inhibition, % at 11.5 µM; 330,000 tested, 0.2% active;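 active = activity change below a set negative limit, meaning inhibition stronger than a set level, cut at about -70% in these data; inconclusive = activity change between two set negative limits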
Target sequence (P16473 whole entry, looked up): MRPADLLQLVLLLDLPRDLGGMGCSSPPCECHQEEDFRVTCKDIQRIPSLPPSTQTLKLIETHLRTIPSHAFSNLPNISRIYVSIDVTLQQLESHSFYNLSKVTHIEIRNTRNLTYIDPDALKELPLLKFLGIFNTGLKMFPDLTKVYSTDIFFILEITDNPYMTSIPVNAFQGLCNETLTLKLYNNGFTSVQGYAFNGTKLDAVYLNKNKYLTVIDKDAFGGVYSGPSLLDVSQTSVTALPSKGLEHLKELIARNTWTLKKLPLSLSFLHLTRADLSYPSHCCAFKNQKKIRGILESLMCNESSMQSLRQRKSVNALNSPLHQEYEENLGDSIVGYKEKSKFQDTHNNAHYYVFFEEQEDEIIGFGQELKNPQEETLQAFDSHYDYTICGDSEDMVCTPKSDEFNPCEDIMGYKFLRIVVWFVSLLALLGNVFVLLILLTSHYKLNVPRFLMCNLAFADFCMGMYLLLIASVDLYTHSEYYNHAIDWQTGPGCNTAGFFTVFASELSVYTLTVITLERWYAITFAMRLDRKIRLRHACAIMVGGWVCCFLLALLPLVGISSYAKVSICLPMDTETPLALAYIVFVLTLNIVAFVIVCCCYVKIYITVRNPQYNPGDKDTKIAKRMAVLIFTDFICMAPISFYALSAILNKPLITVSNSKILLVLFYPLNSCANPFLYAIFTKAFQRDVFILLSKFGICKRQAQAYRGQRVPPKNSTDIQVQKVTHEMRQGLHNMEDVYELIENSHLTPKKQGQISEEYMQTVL
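Freshly harvested TSHR cells receive pin-tooled compound, then EC80 TSH at 4nM final. After 2 hours at 37 deg C, antibody in lysis buffer and cAMP-d2 are added; 30 minutes at ambient temperature precede the HTRF read.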
* marks the source's active call; other numbers are inactive results; ? = inconclusive; · = no result shown; [ ] = dose if it differs, or a comment. Rows were chosen to be rich in hits. Some 7.5% of all compounds tested hit in one or more screens of this group. Unless noted, calls come from the whole dose curve; as a rule, active = well fitted curve in the direction sought with a large enough effect; inconclusive = small, poorly fitted or top-dose-only effect, or another doubt; inactive = no such curve, though single readings can be large; an effect the other way counts as inactive or inconclusive. Unless noted, % is set by controls: 0 for no effect and ±100 for the full control effect.

SMILES	B2AR arrestin	VP16 counter	RORg inh	ELG1 DNA repair	TSHR antag
O=C(Nc1ccccn1)c1cc(-c2cccc(Cl)c2)nc2ccccc12	0%	-5%	?	18µM*	7
S=C(N/N=C/c1cccs1)NC1CC2CCC1C2 (centres undefined)	0%	3.2µM*	0.79µM*	0%	-6
COc1cc2nc(SCC(=O)c3ccc(Br)cc3)n3nc(C)nc3c2cc1OC	0%	?	13µM*	4.1µM*	3
CCC1(c2ccccc2)NC(=O)N(CC(=O)Nc2ccc(N3CCOCC3)cc2)C1=O (centres undefined)	0%	·	·	28%	11
CCOCc1c(C(=O)Nc2cc(OCC)c(N3CCOCC3)cc2OCC)oc2ccccc12	0%	-7%	0%	13µM*	28
C=CC[C@@H]1C=C[C@@H](O/N=C(/C)CCC(=O)OC[C@@H]2O[C@H](c3ccccc3)C=C[C@@H]2Oc2ccc(OC)cc2)[C@@H](CO)O1	·	16%[10 µM]	14%[10 µM]	·	·
Cc1cc(Br)ccc1SCC(=O)OC/C(O)=C(\C#N)c1nc2ccccc2[nH]1	0%	?	0%	7%	1
COc1ccc(S(=O)(=O)N2CCCCCC2)cc1C(=O)OCc1cccc(OC)c1OC	0%	·	·	?	-21
CN1CCN(c2ncc3nc(-c4cn(C)c5ccccc45)c(=O)n(Cc4cccs4)c3n2)CC1	·	?	-11%	·	·
N#Cc1cc2c(nc1SCC(=O)Nc1sc3c(c1C#N)CCC3)CCCC2	0%	14%	15%	23%	-11
NCC1O[C@H](O[C@@H]2C(O)[C@H](O[C@H]3OC(CO)C(O)C(N)C3O)[C@@H](N)C[C@H]2N)[C@@H](N)CC1O (some centres undefined)	·	-11%	-7%	·	·
CCOc1ccc2[nH]c3c(NCCc4ccc(OC)c(OC)c4)ncnc3c2c1	0%	-22%	5%	21µM*	-12
COc1ccnc(Oc2ccccc2)c1C#N	0%	-3%	4%	24%	-1
CCN(CC)S(=O)(=O)c1ccc2c(c1)[nH]c(=S)n2CC	0%	-23%	6.3µM*	?	5
Cc1cccc(C)c1OCC(=O)OC/C(O)=C(\C#N)c1nc2ccccc2[nH]1	0%	18µM*	10µM*	7%	3
COc1ccc(NC(=O)CN(C)CC(=O)N2CCCCCC2)cc1	0%	·	·	15%	15
COc1ccc(-n2nc(C(=O)NCC(=O)Nc3cc(Cl)c(OC)cc3OC)c3ccccc3c2=O)cc1	0%	-1%	8%	?	0
C=CCC1S/C(=N/N=C/c2cccs2)NC1=O (centres undefined)	-1%	5.6µM*	2µM*	15%	14
O=C(C1CCN(S(=O)(=O)c2cccc3cccnc23)CC1)N1CC=C(c2ccccc2)CC1	-1%	-5%	40%	23µM*	-22
C/C(N)=C(/C#N)C(=O)CSc1nnnn1-c1ccc(C)cc1C	0%	13µM*	-25%	?	-13
Cc1ccc(S(=O)(=O)NCC(=O)NNC(=O)c2ccccc2Cl)cc1C	0%	·	·	-18%	32
O=C(N/N=C/c1ccc2cccnc2c1)c1ccco1	0%	11µM*	?	?	-10
CCNC(=S)Nc1ccc(OCc2nc3ccccc3s2)cc1	-1%	16µM*	13µM*	?	-13
Cc1ccc(O)c(Nc2c3ccccc3nc3ccccc23)c1	-1%	?	-32%	8.2µM*	-6
CC(=O)Nc1ccc(NS(=O)(=O)c2ccccc2)c2ccccc12	0%	-17%	20%	8%	-29
SMILES	B2AR arrestin	VP16 counter	RORg inh	ELG1 DNA repair	TSHR antag
O=C(Cc1ccc(Br)cc1)N/N=C/c1cccnc1	0%	-1%	20%	3%	16
Cc1ccc(CS/C(Nc2ccccc2C)=C(\C#N)C(=O)NCc2ccco2)c(C)c1	0%	-2%	-1%	15µM*	-34
COc1ccc(/C=N\NC(=O)c2ccc(F)cc2)cc1COc1cc(F)ccc1[N+](=O)[O-]	0%	?	?	21µM*	-22
Cc1nn(-c2ccccc2)c(C)c1/C=N/NC(=O)c1cc(C23CC4CC(CC(C4)C2)C3)[nH]n1	-1%	-20%	13%	16µM*	-5
COC(=O)C(CCSC)NS(=O)(=O)c1ccccc1Br (centres undefined)	·	-9%	0%	·	·
Cn1cccc1C(=O)N1CCC2(CC1)CCN(c1cccc(-c3ccccc3)c1)CC2	·	2%	9%	·	·
Nc1ncnc2c1ncn2[C@@H]1O[C@H](CN2CCCS2(=O)=O)[C@@H](O)[C@H]1O	-1%	·	·	-1%	0
COc1ccc(NC(=O)COc2ccc(N(C)S(=O)(=O)c3ccc(Cl)cc3)cc2)cc1OC	-1%	·	·	?	?
Cc1cc(C)n(-c2nc(NCCN(C)C)c3c4c(sc3n2)COC(C)(C)C4)n1	0%	-19%	16µM*	?	-1
CCCCCCNC(=O)c1cn(CC)c2cc(N3CCN(C)CC3)c(F)cc2c1=O	0%	13µM*	11µM*	2%	10
Cc1nnc(N=c2ssnc2Cl)o1	-3%	·	·	?	-7
CCNC(=S)Nc1nc2c(cc1C(=O)OCC)CCCC2	-1%	1.8µM*	0.56µM*	?	32
CCCCCC/C=C1\CC(C(=O)OCC)Oc2ccccc21 (centres undefined) (tested in a mixture with another compound)	·	-2%	29%	·	·
O=C(CSc1ccc2ccccc2c1)Nc1nc2ccccc2[nH]1	0%	?	11µM*	14%	5
CC(=O)c1ccc(NC2=C(N3CCOCC3)C(=O)c3ccccc3C2=O)cc1	-1%	17%	-42%	?	-14
CC(C)=CCC/C(C)=C/C=O	·	11%	-26%	·	·
CC(=O)OC[C@@H]1O[C@H](C/C=N\OC[C@@H](O)[C@H]2O[C@H]3OC(C)(C)O[C@H]3[C@@H]2O)C=C[C@@H]1OC(C)=O	·	1%[10 µM]	-1%[10 µM]	·	·
Cc1cc(Cl)ccc1NC(=S)Nc1cccnc1	0%	?	13µM*	18%	3
O=C(Nc1ccc([N+](=O)[O-])cn1)c1cc(-c2cccc(Cl)c2)nc2ccccc12	0%	4%	-2%	-19%	-8
COc1cc2c(C#N)c(N3CCN(c4ccccc4OC)CC3)nc(N)c2c(N)n1	1%	0%	-19%	9.2µM*	-24
CC1CCCC(NC(=O)c2ccc3snnc3c2)C1C (centres undefined)	0%	14%	18%	21%	-8
COC(=O)c1ccc(Nc2nnc(-c3ccc(C)c(S(=O)(=O)NCC4CCCO4)c3)c3ccccc23)cc1 (centres undefined)	-1%	2%	8%	?	-1
O=C(COc1ccccc1)N=C1SC2CS(=O)(=O)CC2N1c1cccc(F)c1 (centres undefined)	0%	-6%	0%	12%	5
Cc1ccc(S(=O)(=O)Nc2cccc3ccc(C)nc23)cc1	·	?	3.2µM*	·	·
O=C(N/N=C/c1ccccc1)c1ccco1	0%	-5%	-17%	?	-9
